Potency and affinity values are given separately.
What was measured:
[1] = tested on: Klebsiella pneumoniae; details: Concentration 32 ug.mL-1; ASSAY_TEST Inhibition of Bacterial Growth; detection method Absorption (OD600); MEDIA CAMHB; plate type 384well; NBS; CORNING #3640; time 18 hr
[2] = tested on: Candida albicans; details: 32 ug/mL
[3] = tested on: Cryptococcus neoformans; details: Concentration 32 ug.mL-1; ASSAY_TEST Inhibition of Fungal Growth; detection method Resazurin; Absorption (OD600-OD570); plate type 384well; NBS; CORNING #3640

Q: How did the Inhibition [1] turn out when CC(=O)O[C@H]1C[C@@]2(C)C(C[C@@H](O)C3[C@@]4(C)CC[C@@H](O)[C@@H](C)C4CC[C@@]32C)/C1=C(\CCC=C(C)C)C(=O)Oc1ccc(CCO[N+](=O)[O-])cc1 (some centres not stated) was run?
A: 24.64%

Q: And the Inhibition [2]?
A: 7.08%

Q: And the Inhibition [3]?
A: -126.19%

Q: With CC(=O)O[C@H]1C[C@@]2(C)C(C[C@@H](O)C3[C@@]4(C)CC[C@@H](OC(=O)C(N)C(C)C)[C@@H](C)C4CC[C@@]32C)/C1=C(\CCC=C(C)C)C(=O)OCc1ccccc1 (some centres not stated) as the compound, how does the Inhibition [1] read?
A: 18.28%

Q: What about the Inhibition [2] of the same compound?
A: 14.4%

Q: What about the Inhibition [3] of the same compound?
A: 88.23%

Q: What does the source list for CC(=O)O[C@H]1C[C@@]2(C)C(CC(=O)C3[C@@]4(C)CC[C@@H](OC(=O)CCCCCO[N+](=O)[O-])[C@@H](C)C4CC[C@@]32C)/C1=C(\CCC=C(C)C)C(=O)OCc1ccccc1 (some centres not stated)?
A: Inhibition [1]: 8.79%; Inhibition [2]: -2.93%; Inhibition [3]: -87.68%

Q: How did the Inhibition [1] turn out when CC(=O)O[C@H]1C[C@@]2(C)C(C[C@@H](O)C3[C@@]4(C)CC[C@@H](OC(=O)c5ccccc5C(=O)Oc5ccc(CCO[N+](=O)[O-])cc5)[C@@H](C)C4CC[C@@]32C)/C1=C(\CCC=C(C)C)C(=O)OCc1ccccc1 (some centres not stated) was run?
A: 0.97%

Q: What about the Inhibition [2] of the same compound?
A: -5.71%

Q: And the Inhibition [3]?
A: -72.43%

Q: What does the source list for CC(=O)O[C@H]1C[C@@]2(C)C(C[C@@H](O)C3[C@@]4(C)CC[C@@H](OC(=O)CCC(=O)OCCc5ccc(OCCO[N+](=O)[O-])cc5)[C@@H](C)C4CC[C@@]32C)/C1=C(\CCC=C(C)C)C(=O)OCc1ccccc1 (some centres not stated)?
A: Inhibition [1]: 3.49%; Inhibition [2]: -4.49%; Inhibition [3]: -89.71%

Q: What does the source list for CC(=O)O[C@H]1C[C@@]2(C)C(C[C@@H](O)C3[C@@]4(C)CC[C@@H](OC(=O)c5ccccc5C(=O)Nc5cccc(N)c5)[C@@H](C)C4CC[C@@]32C)/C1=C(\CCC=C(C)C)C(=O)OCc1ccccc1 (some centres not stated)?
A: Inhibition [1]: 1.34%; Inhibition [2]: 1.55%; Inhibition [3]: -66.02%

Q: How did the Inhibition [1] turn out when CC(=O)O[C@H]1C[C@@]2(C)C(CC(=O)C3[C@@]4(C)CC[C@@H](OC(=O)CCCCO[N+](=O)[O-])[C@@H](C)C4CC[C@@]32C)/C1=C(\CCC=C(C)C)C(=O)OCc1ccccc1 (some centres not stated) was run?
A: 10.79%

Q: And the Inhibition [2]?
A: -1.47%

Q: And the Inhibition [3]?
A: -85.18%

Q: For CC(=O)O[C@H]1C[C@@]2(C)C(C[C@@H](O)C3[C@@]4(C)CC[C@@H](OC(=O)CCC(=O)O)[C@@H](C)C4CC[C@@]32C)/C1=C(\CCC=C(C)C)C(=O)OCc1ccccc1 (some centres not stated), which Inhibition [1] is on record?
A: 31.46%

Q: What about the Inhibition [2] of the same compound?
A: -1.56%

Q: And the Inhibition [3]?
A: -100.19%

Q: With CC(=O)O[C@H]1C[C@@]2(C)C(C[C@@H](O)C3[C@@]4(C)CC[C@@H](OC(=O)c5ccccc5C(=O)Nc5ccc(N)cc5)[C@@H](C)C4CC[C@@]32C)/C1=C(\CCC=C(C)C)C(=O)OCc1ccccc1 (some centres not stated) as the compound, how does the Inhibition [1] read?
A: 5.38%

Q: What about the Inhibition [2] of the same compound?
A: 25%

Q: And the Inhibition [3]?
A: -105.92%

Q: Which Inhibition [1] does the source give for CC(=O)O[C@H]1C[C@@]2(C)C(C[C@@H](O)C3[C@@]4(C)CC[C@@H](OC(=O)C(N)CC(C)C)[C@@H](C)C4CC[C@@]32C)/C1=C(\CCC=C(C)C)C(=O)OCc1ccccc1 (some centres not stated) here?
A: 5.15%

Q: And the Inhibition [2]?
A: 2.67%

Q: And the Inhibition [3]?
A: -45.25%

Q: Which results are given for CC(=O)O[C@H]1C[C@@]2(C)C(C[C@@H](O)C3[C@@]4(C)CC[C@@H](O)[C@@H](C)C4CC[C@@]32C)/C1=C(\CCC=C(C)C)C(=O)OCc1ccccc1 (some centres not stated)?
A: Inhibition [1]: 15.54%; Inhibition [2]: -0.49%; Inhibition [3]: -62.82%

Q: Which Inhibition [1] does the source give for CC(=O)O[C@H]1C[C@@]2(C)C(C[C@@H](O)C3[C@@]4(C)CC[C@@H](OC(=O)CO[N+](=O)[O-])[C@@H](C)C4CC[C@@]32C)/C1=C(\CCC=C(C)C)C(=O)OCc1ccccc1 (some centres not stated) here?
A: 17.67%

Q: And the Inhibition [2]?
A: 0.87%

Q: And the Inhibition [3]?
A: -43.62%

Q: What does the source list for CC(=O)O[C@H]1C[C@@]2(C)C(C[C@@H](O)C3[C@@]4(C)CC[C@@H](OC(=O)CCCCCO[N+](=O)[O-])[C@@H](C)C4CC[C@@]32C)/C1=C(\CCC=C(C)C)C(=O)OCc1ccccc1 (some centres not stated)?
A: Inhibition [1]: -0.98%; Inhibition [2]: -2.51%; Inhibition [3]: -81.56%

Q: For CC(=O)O[C@H]1C[C@@]2(C)C(C[C@@H](O)C3[C@@]4(C)CC[C@@H](OC(=O)c5ccccc5C(=O)OCCc5ccc(OCCO[N+](=O)[O-])cc5)[C@@H](C)C4CC[C@@]32C)/C1=C(\CCC=C(C)C)C(=O)OCc1ccccc1 (some centres not stated), which Inhibition [1] is on record?
A: 4.99%

Q: And the Inhibition [2]?
A: -0.23%

Q: What about the Inhibition [3] of the same compound?
A: -57.39%

Q: Which Inhibition [1] does the source give for CC(=O)O[C@H]1C[C@@]2(C)C(C[C@@H](O)C3[C@@]4(C)CC[C@@H](OC(=O)C(C)N)[C@@H](C)C4CC[C@@]32C)/C1=C(\CCC=C(C)C)C(=O)OCc1ccccc1 (some centres not stated) here?
A: 8.77%

Q: What about the Inhibition [2] of the same compound?
A: 16.1%

Q: And the Inhibition [3]?
A: 90.52%

Q: CC(=O)O[C@H]1C[C@@]2(C)C(C[C@@H](O)C3[C@@]4(C)CC[C@@H](OC(=O)CCC(=O)Oc5ccc(CCO[N+](=O)[O-])cc5)[C@@H](C)C4CC[C@@]32C)/C1=C(\CCC=C(C)C)C(=O)OCc1ccccc1 (some centres not stated) was tested. Which Inhibition [1] did it give?
A: -3.54%

Q: What about the Inhibition [2] of the same compound?
A: -8.49%

Q: And the Inhibition [3]?
A: -78.97%

Q: How did the Inhibition [1] turn out when CC(=O)O[C@H]1C[C@@]2(C)C(C[C@@H](O)C3[C@@]4(C)CC[C@@H](OC(=O)CCCCO[N+](=O)[O-])[C@@H](C)C4CC[C@@]32C)/C1=C(\CCC=C(C)C)C(=O)OCc1ccccc1 (some centres not stated) was run?
A: 6.42%

Q: What about the Inhibition [2] of the same compound?
A: -3.76%

Q: What about the Inhibition [3] of the same compound?
A: -91.73%

Q: CC(=O)O[C@H]1C[C@@]2(C)C(CC(=O)C3[C@@]4(C)CCC(=O)[C@@H](C)C4CC[C@@]32C)/C1=C(\CCC=C(C)C)C(=O)OCc1ccccc1 (some centres not stated) was tested. Which Inhibition [1] did it give?
A: 19.97%

Q: And the Inhibition [2]?
A: 6.47%

Q: And the Inhibition [3]?
A: -73.01%

Q: CC(=O)O[C@H]1C[C@@]2(C)C(C[C@@H](O)C3[C@@]4(C)CC[C@@H](O)[C@@H](C)C4CC[C@@]32C)/C1=C(\CCC=C(C)C)C(=O)On1nnc2ccccc21 (some centres not stated) was tested. Which Inhibition [1] did it give?
A: -4.91%

Q: What about the Inhibition [2] of the same compound?
A: 3.88%

Q: What about the Inhibition [3] of the same compound?
A: -40.31%
